Source: the supplement of paper PMC9254222
In all, about 1,100 compounds were measured (“Wnt reporter firefly/Renilla luciferase ratio relative to plate median”: median about 1.1, highest 2% from about 1.6 on). This excerpt belongs to a sample that is enriched for the highest values.

Tested on: HEK293T (UBE3A T485A transfected, BAR Wnt reporter)
Test: Wnt reporter firefly/Renilla luciferase ratio relative to plate median (fold (linear ratio)); higher = more Wnt/beta-catenin reporter activation
Conditions: 24 h
Outline: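 Chemicals at 0.01–100 uM were left on transfected HEK293T cells for 24 h, after a four-hour wait following transfection. The cells held a BAR firefly luciferase Wnt reporter, TK-Renilla and an expression plasmid. Wnt activity, as the firefly/Renilla ratio from a Dual-Glo luciferase readout, and cell health, as raw Renilla, were median-centred within each plate. Results average four biological replicates.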

Compound | Wnt reporter firefly/Renilla luciferase ratio (concentration: 0.1 uM) | Wnt reporter firefly/Renilla luciferase ratio (concentration: 1 uM) | Wnt reporter firefly/Renilla luciferase ratio (concentration: 10 uM) | Wnt reporter firefly/Renilla luciferase ratio (concentration: 100 uM) | Wnt reporter firefly/Renilla luciferase ratio (concentration: 0.01 uM)
Cc1cccc([N+](=O)[O-])c1C [1,2-Dimethyl-3-nitrobenzene] | 0.993 | 0.898 | 0.848 | 1.57 | 
CCCC1COC(Cn2cncn2)(c2ccc(Cl)cc2Cl)O1 (stereo unspecified) [Propiconazole] | 1.03 | 1.17 | 0.78 |  | 0.957
C=C(C)C(=O)[O][Sn]([CH2]CCC)([CH2]CCC)[CH2]CCC [Tributyltin methacrylate] | 0.639 | 0.638 | 0.679 |  | 
CCCCCCCCCCCCCN1CC(C)OC(C)C1 (stereo unspecified) [Tridemorph] | 1.09 | 1.23 | 1.04 | 1.05 | 
Cc1ccc([N+](=O)[O-])cc1C [1,2-Dimethyl-4-nitrobenzene] | 0.844 | 1.17 | 1.19 | 1.42 | 
O=C(O)C1C(C(=O)O)C2(Cl)C(Cl)=C(Cl)C1(Cl)C2(Cl)Cl (stereo unspecified) [Chlorendic acid] | 0.978 | 1.1 | 0.935 | 1.03 | 
CCCCc1ccccc1 [Butylbenzene] | 0.995 | 1.31 | 1.01 | 0.948 | 
CC1(C)C(C=C(Cl)Cl)C1C(=O)OC(C#N)c1cccc(Oc2ccccc2)c1 (stereo unspecified) [Cypermethrin] | 1.14 | 1.06 | 0.991 | 0.601 | 1.02
Nc1c(Cl)c(Cl)nc(C(=O)O)c1Cl [Picloram] | 1.47 | 1 | 1.13 | 1.28 | 0.972
Nn1cnnc1 [4-Amino-1,2,4-triazole] | 1.22 | 0.928 | 1.27 | 1.43 | 
Cl[C@H]1[C@H](Cl)[C@@H](Cl)[C@H](Cl)[C@@H](Cl)[C@@H]1Cl [beta-Hexachlorocyclohexane] | 1.05 | 0.913 | 1.12 | 1.03 | 
CS(=O)(=O)c1ccc(C(=O)C2C(=O)CCCC2=O)c([N+](=O)[O-])c1 [Mesotrione] | 1.82 | 0.968 | 1.14 | 1.16 | 1.7
C#CCOS(=O)OC1CCCCC1Oc1ccc(C(C)(C)C)cc1 (stereo unspecified) [Propargite] | 1.16 | 1.02 | 0.934 | 0.259 | 1.24
Nc1c(Cl)cc([N+](=O)[O-])cc1Cl [Dicloran] | 1.64 | 0.962 | 1.29 | 0.345 | 1.85
O=C(O)C(F)(F)C(F)(F)C(F)(F)C(F)(F)C(F)(F)C(F)(F)F [Perfluoroheptanoic acid] | 0.82 | 1.02 | 0.932 | 0.483 | 
c1ccc2c(c1)oc1ccccc12 [Dibenzofuran] | 1.04 | 0.95 | 1.02 | 1.15 | 
C=CCc1ccc2c(c1)OCO2 [Safrole] | 1.26 | 1.37 | 0.895 | 1.23 | 
ClC1=C(Cl)C2(Cl)C3C(Cl)C=CC3C1(Cl)C2(Cl)Cl (stereo unspecified) [Heptachlor] | 0.972 | 1.07 | 1.17 | 1.24 | 
CCCOC/C(=N\c1ccc(Cl)cc1C(F)(F)F)n1ccnc1 [Triflumizole] | 1.65 | 1.53 | 1.91 | 1.72 | 1.29
O=C(O)c1nc(Cl)ccc1Cl [Clopyralid] | 1.81 | 1.02 | 0.988 | 1.12 | 1.17
CC(COc1ccc(Oc2ccccc2)cc1)Oc1ccccn1 (stereo unspecified) [Pyriproxyfen] | 0.977 | 1.04 | 1.03 | 0.55 | 1.12

Compound | Wnt reporter firefly/Renilla luciferase ratio (concentration: 0.1 uM) | Wnt reporter firefly/Renilla luciferase ratio (concentration: 1 uM) | Wnt reporter firefly/Renilla luciferase ratio (concentration: 10 uM) | Wnt reporter firefly/Renilla luciferase ratio (concentration: 100 uM) | Wnt reporter firefly/Renilla luciferase ratio (concentration: 0.01 uM)
CCNc1nc(Cl)nc(NC(C)C)n1 [Atrazine] | 1.38 | 1.15 | 1.29 | 1.18 | 1.45
Cc1ccc(N)c(N)c1 [3,4-Diaminotoluene] | 1.18 | 1.26 | 1.2 |  | 
CC(C)N1C(=O)c2ccccc2NS1(=O)=O [Bentazone] | 0.947 | 0.964 | 0.949 | 0.329 | 1.46
CCOC(=O)COc1cc(-c2nn(C)c(OC(F)F)c2Cl)c(F)cc1Cl [Pyraflufen-ethyl] | 1.63 | 1.05 | 1.09 | 1.13 | 1.13
c1cc2ccc3cccc4ccc(c1)c2c34 [Pyrene] | 1.09 | 0.96 | 1.05 | 0.354 | 
CC(Oc1ccc(Cl)cc1Cl)C(=O)O (stereo unspecified) [Dichlorprop] | 1.21 | 1.22 | 1.24 | 1.32 | 1.16
OC(c1ccc(Cl)cc1)(c1ccc(Cl)cc1)C(Cl)(Cl)Cl [Dicofol] | 1.37 | 1.17 | 1.3 | 1.06 | 1.23
N#Cc1c(Cl)c(Cl)c(Cl)c(C#N)c1Cl [Chlorothalonil] | 0.784 | 1.16 | 0.725 |  | 0.876
CNC(=O)ON=C(C)SC [Methomyl] | 1.08 | 1.03 | 0.996 | 1.19 | 0.847
CN(C)C(=S)SSC(=S)N(C)C [Thiram] | 1.39 | 1.06 | 1.24 |  | 1.62
Nc1nc(N)nc(NC2CC2)n1 [Cyromazine] | 1.18 | 0.955 | 1.02 | 1.22 | 1.01
Nc1ccc2ccccc2c1 [2-Naphthylamine] | 0.991 | 0.869 | 0.998 | 0.629 | 
CN(C)C(=S)[S-].[Na+] [Sodium dimethyldithiocarbamate] | 1.22 | 0.816 | 0.751 | 0.926 | 
Nc1cc(Cl)cc(C(=O)O)c1Cl [Chloramben] | 1.14 | 1.12 | 1.34 | 1.49 | 
ClC1=C(Cl)[C@]2(Cl)[C@H]3[C@H]([C@@H]4C=C[C@H]3C4)[C@@]1(Cl)C2(Cl)Cl [Aldrin] | 1.2 | 0.895 | 1.15 | 1.43 | 
CCCCN(CCCC)N=O [N-Nitrosodibutylamine] | 0.968 | 0.902 | 1.04 | 1.27 | 
Clc1nc(Cl)nc(Nc2ccccc2Cl)n1 [Anilazine] | 0.926 | 1.15 | 1.18 | 1.07 | 0.958
Clc1ccccc1Cl [1,2-Dichlorobenzene] | 0.904 | 1.01 | 0.88 | 1.62 | 
COC(=CC(N)=O)C(C)C(C=Cc1csc(-c2csc(C(C)C=CC=CC(C)C)n2)n1)OC (stereo unspecified) [Myxothiazol] | 0.921 | 0.539 | 0.492 |  | 1.41
CN(C)C(=S)[S-].CN(C)C(=S)[S-].[Zn+2] [Ziram] | 1 | 0.732 | 0.577 |  | 
Clc1ccc(C(c2ccc(Cl)cc2)C(Cl)Cl)cc1 | 0.983 | 0.999 | 0.984 | 1.16 | 
